# Assay results reported in PMC6451091, “NextPBM: a platform to study cell-specific transcription factor binding and cooperativity”.
# Whole data set: some 3,700 sequences, median “z-score” near 4, cut for the highest 2% near 8.4. Only a selection was taken, and the highest values are over-represented in it overall.
# Experiments:
# [1] = molecular target: PU.1 (IVT) (UniProt P17947 1-270); test: protein-binding microarray (PBM); 20 mM HEPES pH 7.9, 100 mM NaCl, 1 mM DTT, 0.2 mg/mL BSA, 0.02% Triton X-100, 2% milk, 0.4 mg/mL salmon testes DNA; 1 h; temperature not stated; high values mean tight binding; conditions: dsDNA, one strand shown
# Summary of the method: (§1)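 Full-length untagged PU.1 was made by coupled human in vitro transcription/translation. It was bound for 1 h to custom double-stranded DNA microarrays carrying 20-bp genomic sites and single-nucleotide variants, 10 probes per site (5 per orientation). The binding buffer was HEPES pH 7.9 with 100 mM NaCl, 2% milk and salmon testes DNA. Bound protein was detected with anti-PU.1 and then a fluorescent secondary antibody. Binding is a z-score from scanned fluorescence after linear-regression normalisation.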
# [2] = molecular target: PU.1 (IVT) (UniProt P17947 1-270); test: as above; conditions: dsDNA, one strand shown; remark: listed apart in the source
# Summary of the method: as §1
Sequence,binding signal [1] [z-score],binding signal [2] [z-score]
GCCTAGCACTAGATGAGGAAGTACTGTGCGTGCTAGGTCTTGATTCGCTTGACGCTGCTG,6.57,–
GCCTAGCACTTTAACAGGAAGTGAAACCAGTGCTAGGTCTTGATTCGCTTGACGCTGCTG,4.61,–
GCCTAGCACCAAAAAGGGAAGTGGGTTGAGTGCTAGGTCTTGATTCGCTTGACGCTGCTG,–,7.02
GCCTAGCACTGAAACAGGAAGTGAGACCAGTGCTAGGTCTTGATTCGCTTGACGCTGCTG,–,6.68
GCCTAGCACGGAATAGGGAAGTGAAACTGGTGCTAGGTCTTGATTCGCTTGACGCTGCTG,6.68,–
GCCTAGCACGAAAAGGGGAACTGAAACTAGTGCTAGGTCTTGATTCGCTTGACGCTGCTG,–,6.15
GCCTAGCACAAAAGGAGGAAGTGGGGGGAGTGCTAGGTCTTGATTCGCTTGACGCTGCTG,6.01,–
GCCTAGCACAAAAAGAGGAAGTGAGCTTAGTGCTAGGTCTTGATTCGCTTGACGCTGCTG,–,8.51
GCCTAGCACAAAAAAAGGAAGTGAGAGCTGTGCTAGGTCTTGATTCGCTTGACGCTGCTG,6.29,–
GCCTAGCACAAAAAAGAGAAGTGGGGGAAGTGCTAGGTCTTGATTCGCTTGACGCTGCTG,–,5.77
GCCTAGCACAAAAGGAGGAAGTGAAAGTAGTGCTAGGTCTTGATTCGCTTGACGCTGCTG,–,6.69
GCCTAGCACAAAAAGAGGAAGAGGAGGAGGTGCTAGGTCTTGATTCGCTTGACGCTGCTG,5.1,–
GCCTAGCACAAAAAGAGGAAGTGCCCTGTGTGCTAGGTCTTGATTCGCTTGACGCTGCTG,–,8.56
GCCTAGCACAAAAAGAGGAAGTGCACAAGGTGCTAGGTCTTGATTCGCTTGACGCTGCTG,–,8.64
GCCTAGCACAAAAAGAGGAAGTGGGGGAGGTGCTAGGTCTTGATTCGCTTGACGCTGCTG,–,8.59
GCCTAGCACAAAAAGAGGAAGGGGAAGAAGTGCTAGGTCTTGATTCGCTTGACGCTGCTG,6.26,–
GCCTAGCACAAAGAAAGGAAGTGGCCTGTGTGCTAGGTCTTGATTCGCTTGACGCTGCTG,–,2.71
GCCTAGCACAAAAGGAGGAAGTGATCCCTGTGCTAGGTCTTGATTCGCTTGACGCTGCTG,–,6.77
GCCTAGCACTGATAGAGGAAGTGCAACCAGTGCTAGGTCTTGATTCGCTTGACGCTGCTG,4.92,–
GCCTAGCACGATAGCAGGAAGTGAAACTAGTGCTAGGTCTTGATTCGCTTGACGCTGCTG,3.14,–
GCCTAGCACGCAGAGAGGAAGTGTGAATGGTGCTAGGTCTTGATTCGCTTGACGCTGCTG,3.72,–
GCCTAGCACTGAGAGGAGAAGTGAAACCCGTGCTAGGTCTTGATTCGCTTGACGCTGCTG,–,1.26
GCCTAGCACATTTCTGGGAAGTGAAACTAGTGCTAGGTCTTGATTCGCTTGACGCTGCTG,1.93,–

Sequence,binding signal [1] [z-score],binding signal [2] [z-score]
GCCTAGCACATAAAAGGGAAGTGGGGCATGTGCTAGGTCTTGATTCGCTTGACGCTGCTG,5.38,–
GCCTAGCACAGAAAAAGGAAGTGAGCAAAGTGCTAGGTCTTGATTCGCTTGACGCTGCTG,5.53,–
GCCTAGCACTTAAAGAGGAAGAGCATCTTGTGCTAGGTCTTGATTCGCTTGACGCTGCTG,3.21,–
GCCTAGCACTCAAAGAGGAAGTGACATTTGTGCTAGGTCTTGATTCGCTTGACGCTGCTG,–,7.03
GCCTAGCACGAAAAAGGGAACTGGTTGGGGTGCTAGGTCTTGATTCGCTTGACGCTGCTG,–,5.22
GCCTAGCACGGAAGAAGGAAGTGGGGGCCGTGCTAGGTCTTGATTCGCTTGACGCTGCTG,–,3.66
GCCTAGCACAGGAGGAGGAAGTGGGGGGAGTGCTAGGTCTTGATTCGCTTGACGCTGCTG,–,4.05
GCCTAGCACGATAAGAGGAACTGTAAGCTGTGCTAGGTCTTGATTCGCTTGACGCTGCTG,–,3.92
GCCTAGCACTGAGAGGAGAAGTGAAATCTGTGCTAGGTCTTGATTCGCTTGACGCTGCTG,1.39,–
GCCTAGCACCAAATTAGGAACTGATGCGGGTGCTAGGTCTTGATTCGCTTGACGCTGCTG,2.14,–
GCCTAGCACGCTAAGAGGAAGTCCTCTGTGTGCTAGGTCTTGATTCGCTTGACGCTGCTG,5.07,–
GCCTAGCACAAAAAGAGGAAGTGGTACAAGTGCTAGGTCTTGATTCGCTTGACGCTGCTG,–,8.76
GCCTAGCACAAAAAAAGGAAGTGAGATAAGTGCTAGGTCTTGATTCGCTTGACGCTGCTG,–,6.74
GCCTAGCACAAAAAGAGGAAGGGTGGCTGGTGCTAGGTCTTGATTCGCTTGACGCTGCTG,4.91,–
GCCTAGCACAAAAAAAGGAAGTGCTCAAGGTGCTAGGTCTTGATTCGCTTGACGCTGCTG,6.42,–
GCCTAGCACAAAAAGAGGAAGGGACCCAAGTGCTAGGTCTTGATTCGCTTGACGCTGCTG,–,5.29
GCCTAGCACAAAAGGAGGAAGTGATGATGGTGCTAGGTCTTGATTCGCTTGACGCTGCTG,6.55,–
GCCTAGCACAAAAAGAGGAAGTGAGATGGGTGCTAGGTCTTGATTCGCTTGACGCTGCTG,–,8.88
GCCTAGCACACAAAGGGGAAGTGCTAGGGGTGCTAGGTCTTGATTCGCTTGACGCTGCTG,6.35,–
GCCTAGCACAAAAAGAGGAAGTGATGATGGTGCTAGGTCTTGATTCGCTTGACGCTGCTG,–,9.07
GCCTAGCACAAGAGGAGGAAGTGAGAGAGGTGCTAGGTCTTGATTCGCTTGACGCTGCTG,–,4.33
GCCTAGCACAAAAAGCGGAAGTGCAAAAGGTGCTAGGTCTTGATTCGCTTGACGCTGCTG,–,8.5
GCCTAGCACAAAAAAAGGAAGTGGTAGCAGTGCTAGGTCTTGATTCGCTTGACGCTGCTG,–,6.75
